Sampled rows, rich in hits. Any-hit rate of the full collection: about 1.8%.
GC-A act – GC-A stimulated cGMP production enhancers – HEK293 GC-A cells, cGMP TR-FRET, EC30 ANP, primary screen; activation, % at 10 µM; 0% at EC30 ANP, 100% saturating ANP; 370,000 compounds, 0.14% hits; AID 1671463, 2021; in the data active = activation above about 40%
GC-B act – human GC-B receptor activators, primary screen, HEK293 GC-B cells, cGMP TR-FRET, EC30 CNP | Atrial natriuretic peptide receptor 2 (Homo sapiens), P20594 | 0% at EC30 CNP, 100% saturating CNP | activation, % at 10 µM | 370,000 compounds, 0.11% hits | AID 1920062, 2024;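 active = activation at 10 µM reaching about 35% in either raw or pattern-adjusted values, limit read from the data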
Granule exo inh – LAMP-1 surface exposure blockers, TALL-104 cells – cell-based, flow cytometry, MLPCN library, primary screen; inhibition, % at 10 µM; 360,000 compounds, 0.66% hits; TALL-104 LAMP-1 surface exposure; cells stimulated with thapsigargin and PMA; AID 651702, 2012;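 active = inhibition above about 55%, limit read from the data; inconclusive = no clear call, values can overlap the other calls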
Myeloid diff 2 – induction of myeloid progenitor differentiation, primary screen, cell-based, flow cytometry, MLPCN library; AID 624256, 2012; calls only at 10 µM; 360,000 compounds, 1% hits; ER-HoxA9 myeloid progenitors, lysozyme-GFP differentiation;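 active = normalized GFP-positive differentiation at or above the plate's own cutoff, the solvent-only control mean plus 3 SD; inconclusive = no clear call, values can overlap the other calls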;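 also: cells exposed to compound for four days before flow analysis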
Granule exo CP1 – inhibitors of lytic granule exocytosis, confirmation, TALL-104 cells, flow cytometry, Cherry Pick01. LAMP-1 externalization; stimulated with PMA plus thapsigargin. AID 651954, 2012. 1,500 compounds, 11% hits. inhibition, % at 10 µM. shares compounds with Granule exo inh; in the data active = inhibition above about 60%;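 also: 0% = stimulated vehicle wells and 100% = unstimulated wells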
Active calls of the source: *; i = inactive; u = inconclusive; x = not tested or not shown; + = active, no number.

SMILES	GC-A act	GC-B act	Granule exo inh	Myeloid diff 2	Granule exo CP1
CCN(CC)c1ccc(NC(=O)Nc2ccc(C(C)=O)cc2)cc1	0	1	1	i	x
COc1ccccc1CCn1cnc(-c2ccc(Br)cc2)c1C(C)C	-9	-2	2	i	x
O=C1c2ccccc2C(=O)N1C/C=C/c1ccccc1	-11	5	1	i	x
CS(=O)(=O)N1CCC[C@]2(CC[C@@H](CCC#N)O2)C1	3	-7	x	x	x
C=CCN1C(=O)[C@@H](CC(=O)N2CCCCC2)[C@]2(C(=O)OC)CCCCC=C12	3	-1	x	x	x
O=Cc1ccc(N2CCCC2)c([N+](=O)[O-])c1	-3	-4	-2	i	x
O=C(/C=C/c1ccccc1)CCN1CCCCC1	21	8	32	i	x
COc1ccc(C=C2CS(=O)(=O)CC(=Cc3ccc(OC)cc3)C2=O)cc1	14	-5	-3	i	x
Cn1c(=O)c2c(nc(N3CCN(c4ccccc4)CC3)n2CCCc2ccccc2)n(C)c1=O	-5	-4	74*	i	-3
O=C(CCS(=O)(=O)c1ccccc1)N(CCCN1CCOCC1)c1nc2ccccc2s1	-12	-9	58*	u	-9
CCOC(=O)C1CCN(Cc2ccc(OCc3ccccc3)c(OC)c2)CC1	x	x	4	i	x
CCOC(=O)C1(CCc2ccccc2)CCN(Cc2cc(OC)c(OC)cc2OC)CC1	-25	-19	64*	i	-2
COc1ccc(C(=O)CCN2CCCCCC2)cc1	33	-15	0	i	x
CC(C)CNC(=O)OCc1cn(Cc2ccccc2C(F)(F)F)nn1	2	0	x	x	x
CC1(C)CC(=O)C2=C(C1)N(Cc1ccco1)C(=O)C2(NC(=O)c1ccc(Cl)cc1Cl)C(F)(F)F (stereo not given)	0	1	-4	i	x
COc1ccc(CN(C)C(=O)c2ccc(Oc3ccccc3)cc2)cc1F	0	4	67*	i	-4
Cc1nn(-c2ccccc2)c2sc(C(=O)NC3CCCC3)cc12	5	0	x	x	x
Cc1noc(C)c1S(=O)(=O)N(C)C[C@H]1Oc2c(NC(=O)Nc3ccccc3)cccc2C(=O)N([C@H](C)CO)C[C@@H]1C	-4	0	65*	i	-14
CCc1ccc(S(=O)(=O)Nc2ccc(O)c3ccccc23)cc1	15	9	8	i	x
CCOc1ccc(-c2cnc(NCc3cccc4ccccc34)n2CCOC)cc1	3	-3	111*	i	1
C#CCNC(=O)C1=C[C@H](c2coc3ccccc3c2=O)C[C@H](OCc2ccc(CO)cc2)O1	0	-4	-4	i	x
CS(=O)(=O)N(CC(=O)Nc1cccc(Cl)c1)c1ccccc1Cl	-8	-7	85*	i	-1
CCN(CC)c1nc(C=Cc2ccc(N(C)C)cc2)c2nccnc2n1	5	-14	73*	+	10
COc1cccc(CN2C(=O)C(C)N(C(=O)c3c(F)cccc3F)c3ccccc32)c1 (stereo not given)	-9	-6	56*	i	8
CCOc1ccc2nc(SC3CC(=O)N(c4ccc(C)cc4)C3=O)sc2c1 (stereo not given)	9	-5	56*	i	-4
COc1ccc(OC)c(C2=Nn3c(nnc3-c3cc(OC)c(OC)c(OC)c3)SC2)c1	17	25	13	i	x
COC(=O)[C@]12C[C@H](CC(=O)N3CCN(C(=O)c4ccco4)CC3)C(=O)N(Cc3ccc4c(c3)OCO4)C1=C[C@H](C(C)C)O[C@@H]2C1CC1	-1	-5	x	x	x
CC(C)NC(=O)N(C)C[C@H]1Oc2ccc(NC(=O)C3CC3)cc2C(=O)N([C@H](C)CO)C[C@@H]1C	0	0	79*	i	-5
Oc1ccc(C[C@H]2CNCCN2CCc2cc(C(F)(F)F)cc(C(F)(F)F)c2)cc1	5	4	-7	i	x
CN(Cc1ccccc1F)c1nc(-c2cccnc2)nc2ccccc12	15	2	100*	i	4

Source: PubChem BioAssay (several laboratories)
